From the antibiotic and cytotoxicity screens of Wong et al. (2023)
About 3,300 (8.5%) of roughly 39,000 compounds were called active. The sample as a whole holds a higher share of actives than the screen did.

Tested on: HepG2
Assay: cytotoxicity call (relative viability < 0.9)
Conditions: 10 µM

Compound	cytotoxicity call
C[C@@H]1CN([C@H](C)CO)C(=O)Cc2cc(NC(=O)Nc3ccc(C(F)(F)F)cc3)ccc2O[C@H]1CN(C)Cc1ccccc1	active
C[C@@H]1CN([C@H](C)CO)S(=O)(=O)c2ccc(-c3cncnc3)cc2O[C@@H]1CN(C)C(=O)c1cccc(F)c1	inactive
Cc1noc(C)c1NC(=O)Nc1ccc2c(c1)CC(=O)N([C@@H](C)CO)C[C@@H](C)[C@H](CN(C)C(=O)Nc1cccc3ccccc13)O2	active
CCCCNc1ccccc1	inactive
Cc1ccc(S(=O)(=O)Nc2ccc3c(c2)C(=O)N([C@@H](C)CO)C[C@@H](C)[C@H](CN(C)Cc2ccc(Cl)c(Cl)c2)OCCCC[C@@H](C)O3)cc1	inactive
C[C@@H]1CN([C@@H](C)CO)S(=O)(=O)c2ccc(C#Cc3ccncc3)cc2O[C@@H]1CN(C)C(=O)C1CCC1	inactive
C[C@H]1CN([C@@H](C)CO)C(=O)Cc2cc(NC(=O)Nc3cccc4ccccc34)ccc2O[C@@H]1CN(C)Cc1ccc2c(c1)OCO2	inactive
O=C(C[C@@H]1CC[C@H]2[C@@H](COC[C@@H](O)CN2C(=O)Nc2ccc(Cl)cc2)O1)NCCc1ccncc1	inactive
O=S1(=O)C[C@H](NCCO)[C@@H](O)C1	inactive
Cc1noc(C)c1S(=O)(=O)Nc1ccc2c(c1)C(=O)N([C@H](C)CO)C[C@H](C)[C@H](CN(C)C(=O)Nc1ccccc1)OCCCC[C@H](C)O2	inactive
C[C@@H]1CCCCO[C@@H](CN(C)C(=O)c2ccccc2)[C@H](C)CN([C@@H](C)CO)C(=O)c2cc(NC(=O)Nc3ccc(F)cc3)ccc2O1	inactive
O=C(O)C[C@@H]1C(=O)O[C@H]2[C@@H](OC(=O)c3cc(O)c(O)c(O)c3)[C@H](OC(=O)c3cc(O)c(O)c4c3[C@H]1[C@H](O)C(=O)O4)[C@H](OC(=O)c1cc(O)c(O)c(O)c1)O[C@@H]2COC(=O)c1cc(O)c(O)c(O)c1	active
C[C@@H]1CN([C@H](C)CO)C(=O)c2cccc(NC(=O)c3cnccn3)c2O[C@@H]1CN(C)S(=O)(=O)c1ccccc1	inactive
CCOC(=O)N(C)C[C@@H]1OCc2cn(nn2)CCCC(=O)N([C@@H](C)CO)C[C@@H]1C	inactive
COc1ccc(S(=O)(=O)N(C)C[C@@H]2Oc3cc(Br)ccc3S(=O)(=O)N([C@H](C)CO)C[C@@H]2C)cc1	inactive
CC(=O)Oc1cc2c(c(C)c1OC(C)=O)CC=C1[C@@]2(C)CC[C@@]2(C)[C@H]3C[C@](C)(C(=O)O)CC[C@]3(C)CC[C@]12C	active
C[C@@H]1CN([C@@H](C)CO)C(=O)c2cc(C#Cc3cccc(F)c3)cnc2O[C@H]1CN(C)Cc1ccccn1	inactive
